Paper PMC4552634, “A New Set of Chemical Starting Points with Plasmodium falciparum Transmission-Blocking Potential for Antimalarial Drug Discovery” (PLoS ONE, 2015)
Screen size: about 13,000 compounds; about 3,200 (25%) showed an effect of 50% or more. The list shows a part of the results.

What follows are molecules tested on P. falciparum stage V gametocytes. Settings: 48 h, 5 µM; inhibitor.
Design: BacTiter-Glo ATP luminescence viability of purified stage V gametocytes in 384-well plates, per cent inhibition versus DMSO

Point of comparison: CS(=O)(=O)CCNCc1nc(-c2ccc3ncnc(Nc4ccc(OCc5ccccc5)c(Cl)c4)c3c2)cs1 [TCMDC-138497], “% Inhibition” value -10.86%. Against it:
- COC(=O)c1cc(C(=O)CN(Cc2ccccc2)C(C)C)ccc1O [TCMDC-131766] — higher, 18.13%
- CC(=O)Nc1ccc(OCCCCN(Cc2ccccc2C(F)(F)F)c2ccc(C(F)(F)F)c(C#N)c2)c(Cl)c1 [TCMDC-133358] — higher, 47.4%
- N#Cc1ccc(OCCN(Cc2ccccc2C(F)(F)F)c2ccc(C#N)c(C(F)(F)F)c2)cc1 [TCMDC-132799] — higher, 28.83%
- CC(=O)Nc1ccc(OCCCN(Cc2ccccc2OC(F)(F)F)c2ccc(C(F)(F)F)c(C#N)c2)c(Cl)c1 [TCMDC-132789] — higher, 32.58%
- N#Cc1ccc(N(CCOC(=O)c2ccc(Br)s2)Cc2ccccc2C(F)(F)F)cc1C(F)(F)F [TCMDC-135739] — higher, 59.47%
- N#Cc1ccc(N(CCCO)Cc2ccccc2C(F)(F)F)cc1C(F)(F)F [TCMDC-134689] — higher, 3.655%
- N#Cc1ccc(N(CCOC(=O)c2ccccc2)Cc2ccccc2C(F)(F)F)cc1C(F)(F)F [TCMDC-135738] — lower, -18.34%
- CC(=O)Nc1ccc(OCCN(Cc2ccccc2C(F)(F)F)c2ccc(C#N)c(C(F)(F)F)c2)cc1 [TCMDC-132802] — higher, 0.1764%
- N#Cc1ccc(N(CCNS(=O)(=O)c2cc(Br)c(Cl)s2)Cc2ccccc2C(F)(F)F)cc1C(F)(F)F [TCMDC-135822] — higher, 50.22%
- CC(=O)Nc1ccc(OCCN(Cc2ccccc2OC(F)(F)F)c2ccc(C(F)(F)F)c(C#N)c2)c(Cl)c1 [TCMDC-132792] — higher, 45.86%
- CC(=O)Nc1ccc(OCCN(Cc2ccccc2C(F)(F)F)c2ccc(C#N)c(C(F)(F)F)c2)c(Cl)c1 [TCMDC-132790] — higher, 76.06%
- N#Cc1ccc(N(CCOc2ccc(Cl)cc2)Cc2ccccc2C(F)(F)F)cc1C(F)(F)F [TCMDC-132794] — lower, -24.46%
- CC(=O)Nc1ccc(OCCCN(Cc2ccccc2C(F)(F)F)c2ccc(C(F)(F)F)c(C#N)c2)c(Cl)c1 [TCMDC-132785] — higher, 61.05%
- CCC(=O)Nc1cc(=O)[nH]c2nc(-c3ccc(Cl)cc3)nn12 [TCMDC-125473] — lower, -75.71%
- Cc1cc(-c2cc(-c3ccc(OCCN(C)C)cc3)[nH]c2-c2ccc3c(c2)CCC3=NO)ccn1 [TCMDC-141302] — higher, 25.92%
- N#Cc1cccc(NC(=O)Nc2ccc(CC(=O)N3CCc4cc(Cl)c(N5CCN(C/C=C/c6ccccc6)CC5)cc43)cc2)c1 [TCMDC-139476] — higher, 12.28%
- CCCc1cc(Cc2cnc(N)nc2N)ccc1OCCCCCC(=O)O [TCMDC-137231] — lower, -22.54%
- CS(=O)(=O)CCNCc1cc(-c2cc3ncnc(Nc4ccc(OCc5cccc(F)c5)c(Cl)c4)c3s2)cs1 [TCMDC-138726] — higher, -0.4482%
- CCOC(=O)c1ccc2nc(-c3ccc(C(=O)NC4CCN(Cc5ccccc5)CC4)s3)[nH]c2c1 [TCMDC-140575] — lower, -23.22%
- CCCCSc1nc2c(c(=O)n1Cc1ccco1)C1(CCCCC1)Cc1ccccc1-2 [TCMDC-123896] — lower, -14.5%
- CC(C)(C)Oc1ccc(C[C@@H]2NC3(C(=O)N(Cc4ccc(Cl)c(Cl)c4)c4ccccc43)C3C(=O)N(c4ccc(Br)cc4)C(=O)C32)cc1 (some centres unmarked) [TCMDC-139775] — lower, -22.32%
- CC(=O)Nc1ccc(OCCN(CC(C)(C)C)c2ccc(C#N)c(C(F)(F)F)c2)c(Cl)c1 [TCMDC-132786] — higher, 66.46%
- CC(=O)Nc1ccc(OCCN(CC(C)C)c2ccc(C(F)(F)F)c(C#N)c2)c(Cl)c1 [TCMDC-132793] — higher, 18.14%
- CC(=O)Nc1ccc(OCCCCN(Cc2ccccc2C(F)(F)F)c2ccc(C#N)c(C(F)(F)F)c2)cc1 [TCMDC-132800] — higher, 12.39%
- CC(=O)Nc1ccc(OCCCCN(Cc2ccccc2OC(F)(F)F)c2ccc(C(F)(F)F)c(C#N)c2)c(Cl)c1 [TCMDC-132788] — higher, 39.51%
- CC(=O)Nc1ccc(OCCN(CC(C)C)c2ccc(C#N)c(C(F)(F)F)c2)c(Cl)c1 [TCMDC-137002] — higher, 29.5%
- CC(=O)Nc1ccc(OCCCCN(Cc2ccccc2C(F)(F)F)c2ccc(C#N)c(C(F)(F)F)c2)c(Cl)c1 [TCMDC-132787] — higher, 69.01%
- O=C(Nc1ccc(-c2cccc(-c3nc4ccccc4[nH]3)c2)cc1)Nc1ccc(F)c(F)c1F [TCMDC-133237] — higher, 3.705%
- COc1cc(N)cc2sc(N)nc12 [TCMDC-124235] — lower, -47.26%
- COCCN(C)c1ccc(C(=O)Nc2ccccc2)cc1NS(=O)(=O)Cc1ccccc1 [TCMDC-134575] — higher, 41.39%
- O=C(O)CCSSc1cccc[n+]1[O-] [TCMDC-141973] — higher, 168.8%
- COc1cc2c(cc1C(F)(F)F)N(C(=O)Nc1cc(F)cc(-c3cccnn3)c1)CC2 [TCMDC-139045] — higher, -0.3523%
- Cc1ccc(C(=O)Nc2ccc(Nc3ccnc4cc(-c5ccncc5)ccc34)cc2O)cc1 [TCMDC-138294] — lower, -17.41%
- Cc1ccc(C(=O)Nc2ccc(Nc3ccnc4cc(-c5nccs5)ccc34)cc2O)cc1 [TCMDC-138298] — higher, 75.39%
- c1ccc(-c2ccc3c(Nc4ccc5[nH]ccc5c4)ccnc3c2)nc1 [TCMDC-138200] — higher, 22.33%
- CC(=O)Nc1ccc(COc2ccc(Nc3ccnc4cc(-c5ccccn5)ccc34)cc2)cc1 [TCMDC-138206] — higher, 116.6%
- c1ccc(-c2ccc3c(Nc4ccc5[nH]ncc5c4)ccnc3c2)nc1 [TCMDC-138199] — higher, 108.3%
- Cc1ccc(Nc2ccnc3cc(-c4nccs4)ccc23)cc1C(O)c1ccccc1 (centres unmarked) [TCMDC-138338] — higher, -2.553%
- O=C(C(=O)c1ccc(Nc2ccnc3cc(-c4ccccn4)ccc23)cc1)c1ccccc1 [TCMDC-138204] — higher, -8.545%
- COc1ccc(Nc2ccnc3cc(-c4ccccn4)ccc23)cc1OC [TCMDC-138207] — lower, -27.22%
- Cc1ccc(C(=O)Nc2ccc(Nc3ccnc4cc(-c5ccccn5)ccc34)cc2O)cc1 [TCMDC-138205] — higher, 115.7%
- COc1cc2nccc(Nc3ccc(OCc4ccc(NC(C)=O)cc4)cc3)c2cc1OC.Cl [TCMDC-138198] — lower, -13.16%
- COc1cc2nccc(Nc3ccc(NC(=O)c4ccc(C)cc4)c(O)c3)c2cc1OC.Cl [TCMDC-138197] — higher, 20.08%
- Cc1ccc(O)cc1Nc1ccnc2cc(-c3ccccn3)ccc12 [TCMDC-138201] — higher, 17.09%
- Cc1ccc(F)cc1S(=O)(=O)NCC(C)c1ccc(NC(=O)Nc2cccc(F)c2)cc1 (centres unmarked) [TCMDC-136380] — lower, -32.92%
- OC(CNc1ccnc(Nc2cccc(Cl)c2)n1)c1ccccc1C(F)(F)F (centres unmarked) [TCMDC-136578] — lower, -37.8%
- CC(C)n1cc2c(ccc3nc(N)nc(N)c32)n1 [TCMDC-137865] — lower, -36.93%
- COc1ccc2nccc([C@@H](O)CN3CCC(NCc4ccc5c(c4)N(C)C(=O)CO5)CC3)c2c1 [TCMDC-141093] — higher, -7.365%
- COCCCNc1sc(S(=O)(=O)c2ccccc2)nc1S(=O)(=O)c1ccc(C)cc1 [TCMDC-125275] — lower, -13.04%
- CS(=O)(=O)CCNCc1nc(-c2ccc3c(=O)[nH]cnc3c2)cs1 [TCMDC-138539] — higher, 107%
- CS(=O)(=O)CCNCc1nc(-c2ccc3c(Nc4ccc(F)c(O)c4)ccnc3c2)cs1 [TCMDC-138437] — lower, -66.48%
- O=C(Nc1ccc(Cl)cc1)N(CC1CC2CCC(C1)N2Cc1ccc(C(F)(F)F)cc1)c1ccc(N2CCOCC2)c(F)c1 (centres unmarked) [TCMDC-135859] — higher, 42.25%
- COCc1nc(-c2ccccc2)nc(N2CCN(C(=O)NC(C)C)CC2)c1Cc1ccccc1F [TCMDC-124782] — higher, 9.126%
- Cc1onc(-c2c(Cl)cccc2Cl)c1C(=O)NC1=NC(C)(C)ON1c1ccccc1 [TCMDC-123777] — higher, -4.951%
- Cc1cccc2[nH]c(-c3ccc(-c4cccc(NC(=O)NCc5ccccc5)c4)cc3)nc12 [TCMDC-133162] — lower, -12.85%
- COCCNCc1cccc(-c2cccc(CN(C(=O)Nc3ccccc3)C3CCN(Cc4ccccc4)CC3)c2)c1 [TCMDC-140586] — higher, 56.29%
- COCCNCc1cccc(-c2ccccc2CN(C(=O)Nc2ccccc2)C2CCN(Cc3ccccc3)CC2)c1 [TCMDC-140579] — higher, 41.2%
- COCCNCc1cccc(-c2ccc(CN(C(=O)Nc3ccccc3)C3CCN(Cc4ccccc4)CC3)cc2)c1 [TCMDC-140599] — higher, 105.4%
- COCCNCc1ccc(-c2ccc(CN(C(=O)Nc3ccccc3)C3CCN(Cc4ccccc4)CC3)cc2)cc1 [TCMDC-140600] — higher, 51.26%
- COc1cccc(CN2CCCC(CCC(=O)Nc3ccc(C(F)(F)F)cc3)C2)c1O (centres unmarked) [TCMDC-124616] — lower, -32.93%
- COc1ccc(CC(=O)Nc2ccc(-c3cccc(-c4nc5c(C)cccc5[nH]4)c3)cc2)cc1O [TCMDC-132145] — higher, -7.504%
- Fc1ccc(-c2nc(NCc3cccc(C(F)(F)F)c3)nn2-c2cccc(C(F)(F)F)c2)cc1C(F)(F)F [TCMDC-133542] — lower, -57.69%
- O=[N+]([O-])c1cccc(-n2nc(NCc3ccc(Cl)cc3)nc2-c2ccc(F)c(C(F)(F)F)c2)c1 [TCMDC-133541] — higher, 77.17%
- Fc1ccc(CNc2nc(-c3ccc(F)c(C(F)(F)F)c3)n(-c3cccc(C(F)(F)F)c3)n2)cc1 [TCMDC-133543] — higher, -1.205%
